The record followed here is PubChem BioAssay (NCATS).

Test [1] can be described thus: AP1 Signaling Pathway (AID 357; active means well fitted curve in either direction with a large enough effect, not every such curve was filed as active; further: on the % scale 0 is the no-effect control and ±100 the full control effect). The method in brief:
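AP-1-bla ME-180 cells with beta-lactamase reporter under AP-1 response element, stimulated with EC50 EGF; compounds titrated, 5 hours at 37 degrees Celsius. CCF4 read at 460/530 nm ratio; positive and negative modulators judged by AC50.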

Test [2] deals with Cytochrome P450 1A2 (Homo sapiens) (UniProt P05177). Kind of test: p450-cyp1a2 (AID 410; calls by dose curve; further: potency means the concentration at half of the fitted maximal effect;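 on activity change, negative = inhibition: -100% = full effect of reference inhibitor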). The method in brief: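 20nM CYP1A2 with 100uM Luciferin-ME (at Km) in 100mM KPO4; compound preincubated 10 min, NADPH regeneration added, 60 min at room temperature. Luciferin quantified by luminescence after detection reagent; normalized to 57 uM furafylline.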
Chain of Cytochrome P450 1A2 (Homo sapiens) (P05177 whole entry, looked up): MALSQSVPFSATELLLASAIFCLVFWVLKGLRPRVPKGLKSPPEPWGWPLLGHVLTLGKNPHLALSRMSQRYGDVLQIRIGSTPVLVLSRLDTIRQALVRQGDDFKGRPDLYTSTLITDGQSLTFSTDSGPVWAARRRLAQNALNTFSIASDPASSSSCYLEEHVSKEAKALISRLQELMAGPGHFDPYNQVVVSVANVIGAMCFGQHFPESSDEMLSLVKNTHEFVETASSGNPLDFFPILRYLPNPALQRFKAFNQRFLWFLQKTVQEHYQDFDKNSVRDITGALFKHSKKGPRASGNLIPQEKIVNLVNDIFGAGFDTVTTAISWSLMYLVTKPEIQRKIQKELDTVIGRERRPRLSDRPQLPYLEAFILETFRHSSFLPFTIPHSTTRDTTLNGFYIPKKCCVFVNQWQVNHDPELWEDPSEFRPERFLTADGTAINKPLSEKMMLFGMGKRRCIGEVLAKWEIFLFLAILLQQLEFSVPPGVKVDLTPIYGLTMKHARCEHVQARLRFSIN
The nature of test [3]: NFAT Signaling Pathway (AID 444; active means well fitted curve in either direction with a large enough effect, not every such curve was filed as active;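 further: carbachol stimulus at about its EC50 of 1 µM final; on the % scale 0 is the no-effect control and ±100 the full control effect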). Particulars: Jurkat NFAT-bla M1, carbachol, beta-lactamase ratio, 5 h; at 17.2 µM (top of the series) unless noted. The method in brief: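 Jurkat cells carrying an NFAT-driven β-lactamase reporter and co-transfected muscarinic M1 receptor were treated with compound plus carbachol (1 uM final, an EC50 level) for 5 h at 37 °C. CCF4 loading followed for 1 h at RT; 460/530 nm ratio gave %activity.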

The target of test [4] is Glucocorticoid receptor (Homo sapiens) (UniProt P04150). Kind of test: GR-GFP Redistribution (AID 450;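 active means compounds whose dose series gives a full or clear partial fitted curve of increased nuclear translocation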; further: potency means the concentration at half of the fitted maximal effect). The conditions noted are these: U2OS GR-GFP nuclear translocation, laser cytometry, 2 h.
Chain of Glucocorticoid receptor (Homo sapiens) (P04150 whole entry, looked up): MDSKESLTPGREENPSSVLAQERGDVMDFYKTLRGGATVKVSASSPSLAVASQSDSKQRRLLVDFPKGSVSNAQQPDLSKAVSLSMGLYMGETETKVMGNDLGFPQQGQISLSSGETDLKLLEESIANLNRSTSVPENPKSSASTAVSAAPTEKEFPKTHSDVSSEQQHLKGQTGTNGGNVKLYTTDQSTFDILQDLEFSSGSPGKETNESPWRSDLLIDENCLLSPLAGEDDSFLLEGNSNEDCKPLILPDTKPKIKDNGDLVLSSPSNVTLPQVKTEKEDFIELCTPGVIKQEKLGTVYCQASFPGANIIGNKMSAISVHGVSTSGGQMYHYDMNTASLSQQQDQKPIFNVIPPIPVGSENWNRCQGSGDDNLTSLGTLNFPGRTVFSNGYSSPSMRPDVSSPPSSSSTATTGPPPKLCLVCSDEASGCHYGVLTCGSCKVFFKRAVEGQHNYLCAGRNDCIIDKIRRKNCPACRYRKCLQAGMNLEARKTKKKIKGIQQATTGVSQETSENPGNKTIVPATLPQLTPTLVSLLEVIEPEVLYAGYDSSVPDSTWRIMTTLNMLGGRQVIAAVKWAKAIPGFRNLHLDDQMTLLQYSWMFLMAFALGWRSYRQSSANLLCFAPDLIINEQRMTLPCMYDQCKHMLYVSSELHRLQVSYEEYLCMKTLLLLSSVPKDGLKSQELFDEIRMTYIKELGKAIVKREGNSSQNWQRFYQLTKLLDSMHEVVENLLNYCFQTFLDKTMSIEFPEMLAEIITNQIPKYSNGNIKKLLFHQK
The target is the same in test [5]. Kind of test: GR-EFC Redistribution (AID 451; calls by dose curve; further: potency means the concentration at half of the fitted maximal effect). The conditions noted are these: CHO-K1 GR-EFC translocation, beta-gal luminescence, 2 h. The method, boiled down:
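CHO-K1 cells stably expressing nuclear-localized β-gal enzyme acceptor and GR fused C-terminally to the enzyme donor fragment; ligand-driven nuclear translocation restores β-gal by complementation. Compounds titrated up to 46 uM final, 2 h at 37 °C; luminescence read.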

The target in test [6] is Mitogen-activated protein kinase 10 (Mus musculus) (UniProt Q61831). Kind of test: JNK3 AlphaScreen Assay (AID 530; active means well fitted curve in either direction with a large enough effect, not every such curve was filed as active;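 further: kinase came from lysate of stimulated human HepG2 cells; signal reports phosphorylation of biotinylated GST-cJun 1-79 at Ser73 with 10 µM ATP; on the % scale 0 is the no-effect control and ±100 the full control effect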). The method, boiled down: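 Inhibitors reduce antibody binding to phosphorylated biotin-cJun, lowering AlphaScreen luminescence. Lysates from HepG2 cells pre-activated by IL-1beta plus TNF-alpha supplied JNK3; compounds were titrated.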
In general terms: In Alpha technology, singlet oxygen from a donor bead excites a nearby acceptor bead.

Test [7] deals with 3',5'-cyclic-AMP phosphodiesterase 4B (Homo sapiens) (UniProt Q07343). Kind of test: qHTS Assay for Inhibitors of PDE-IV (AID 607; active means well fitted activation curve with a large enough effect in the main read-out, with a control signal flat, not every such curve was filed as active; further: % of control where 0% means no effect). The method in brief:
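Cell-based read-out of cAMP via a modified cyclic nucleotide-gated channel and membrane potential dye (535/590 nm) in HEK293 cells expressing PDE4 endogenously. Compounds tested up to 22.9 uM final; 100 uM RO 20-1724 reference.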
(In qHTS, concentration-response curves come from the screen itself.)

A short description of test [8]: qHTS Assay for Lipid Storage Modulators (AID 1519; calls by dose curve). The conditions noted are these: Drosophila S3 cells, BODIPY lipid droplet/cell ratio, laser cytometry, cells loaded with oleic acid; for activity change, negative = inhibition: at 25.7 µM (top of the series). The method, boiled down:
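Cells seeded at 5,000 per well were treated with compounds over a concentration series and loaded with oleic acid (400 uM, as added). Lipid droplet fluorescence (488 nm excitation, 500-530 nm channel) was read by laser-scanning cytometry and normalized to 20 uM Triacsin C.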

The target in test [9] is Ubiquitin carboxyl-terminal hydrolase 1 (Homo sapiens) (UniProt O94782). The test can be described thus: Inhibitors of USP1/UAF1: Pilot qHTS (AID 504865).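 Further: rhodamine fluorescence freed from ubiquitin-rhodamine substrate followed over time; top concentration of the series differs between compounds; on the % scale 0 is the no-effect control and ±100 the full control effect; nearly all actives have a fitted effect of over 35% in size.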 The method in brief: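 Deubiquitinase activity followed as kinetic rhodamine fluorescence release from 150 nM Ub-Rho. 1 nM USP1/UAF1 with compound, after 15 min room-temperature preincubation, in HEPES pH 7.8 buffer containing TCEP, EDTA, BSA and Tween-20.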
Chain of Ubiquitin carboxyl-terminal hydrolase 1 (Homo sapiens) (O94782 whole entry, looked up): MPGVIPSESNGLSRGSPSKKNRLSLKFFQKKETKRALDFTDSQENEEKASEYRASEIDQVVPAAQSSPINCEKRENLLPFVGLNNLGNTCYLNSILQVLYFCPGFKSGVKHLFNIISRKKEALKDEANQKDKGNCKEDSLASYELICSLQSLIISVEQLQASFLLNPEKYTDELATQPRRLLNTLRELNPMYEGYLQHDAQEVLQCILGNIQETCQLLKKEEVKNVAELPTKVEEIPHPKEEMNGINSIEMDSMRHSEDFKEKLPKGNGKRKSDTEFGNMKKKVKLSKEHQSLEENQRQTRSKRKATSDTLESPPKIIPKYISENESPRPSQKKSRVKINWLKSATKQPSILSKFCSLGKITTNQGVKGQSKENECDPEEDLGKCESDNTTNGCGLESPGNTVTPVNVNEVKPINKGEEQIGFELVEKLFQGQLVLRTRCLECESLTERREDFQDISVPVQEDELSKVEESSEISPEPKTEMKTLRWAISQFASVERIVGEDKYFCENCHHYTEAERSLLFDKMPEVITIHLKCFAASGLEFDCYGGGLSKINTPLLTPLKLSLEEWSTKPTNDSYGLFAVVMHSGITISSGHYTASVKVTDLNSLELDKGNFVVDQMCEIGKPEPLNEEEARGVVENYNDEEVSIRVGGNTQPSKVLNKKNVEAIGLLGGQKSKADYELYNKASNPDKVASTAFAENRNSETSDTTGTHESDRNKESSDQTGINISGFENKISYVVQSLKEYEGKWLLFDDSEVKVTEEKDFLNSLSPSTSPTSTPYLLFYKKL

The nature of test [10]: Stat Signaling Pathway (AID 446; active means well fitted curve in either direction with a large enough effect, not every such curve was filed as active;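 further: ME-180 cervical cancer cells given 40 pM IL-6 alongside compound; SIE-controlled beta-lactamase reporter measured as 460/530 nm FRET emission ratio; on the % scale 0 is the no-effect control and ±100 the full control effect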). The method, boiled down: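 Reporter line: ME-180 cervical carcinoma, SIE-beta-lactamase. Treatment: compound with 40 pM IL-6, 5 hrs, 37 C, in low-serum OPTI-MEM with 10 mM HEPES pH 7.3. Detection: 460/530 nm fluorescence.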
Test [11] has as its target ATP-dependent 6-phosphofructokinase (Trypanosoma brucei brucei) (UniProt O15648). Kind of test: qHTS Assay to Find Inhibitors of T. brucei phosphofructokinase: hit validation (AID 492961). The method in brief: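 Percent activity derived from corrected luminescence, normalized between 0x and 1x enzyme controls, then fitted to concentration-response curves. Conditions: 1.25 nM PFK, 0.1 mM ATP, 0.5 mM F6P, 45 min RT.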

For test [12], the target named is Luciferin 4-monooxygenase (Photinus pyralis) (UniProt P08659). The test can be described thus: Biochemical firefly luciferase enzyme assay for NPC (AID 624030).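 Further: purified P. pyralis luciferase at 10 nM with luciferin and ATP substrate; 0% = DMSO and -100% = full luciferase inhibition by PTC124 control; nearly all actives have a fitted effect of over 70% in size.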 The method, boiled down: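 Counter-screen for direct inhibition of the luciferase enzyme by approved-drug library compounds, run at 10 nM enzyme in 50 mM Tris acetate (final). Luminescence was read within 5 min of enzyme-buffer addition and normalized to PTC124 versus DMSO (0%).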
Chain of Luciferin 4-monooxygenase (Photinus pyralis) (P08659 whole entry, looked up): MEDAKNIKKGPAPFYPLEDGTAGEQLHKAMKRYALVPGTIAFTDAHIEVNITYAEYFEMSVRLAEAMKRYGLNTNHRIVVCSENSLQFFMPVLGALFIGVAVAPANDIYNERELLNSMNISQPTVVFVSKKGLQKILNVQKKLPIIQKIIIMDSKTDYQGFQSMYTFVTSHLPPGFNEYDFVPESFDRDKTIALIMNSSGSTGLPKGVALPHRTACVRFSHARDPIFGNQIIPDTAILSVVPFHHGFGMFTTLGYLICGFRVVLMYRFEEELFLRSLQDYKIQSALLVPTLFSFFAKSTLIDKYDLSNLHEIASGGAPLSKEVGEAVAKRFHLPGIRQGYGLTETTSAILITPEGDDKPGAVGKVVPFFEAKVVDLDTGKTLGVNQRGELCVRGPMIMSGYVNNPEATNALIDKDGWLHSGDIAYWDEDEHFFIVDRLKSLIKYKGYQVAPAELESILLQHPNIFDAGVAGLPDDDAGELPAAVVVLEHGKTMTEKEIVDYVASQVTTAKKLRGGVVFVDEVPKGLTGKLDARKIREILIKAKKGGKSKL

A short description of test [13]: qHTS profiling for inhibitors of Plasmodium falciparum proliferation (AID 504749). Further: nearly all actives have a fitted effect of over 60% in size. Further: potency means the concentration at half of the fitted maximal effect.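 On activity, negative = inhibition: 0% = DMSO vehicle and full inhibition = artemisinin control.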 Particulars: P. falciparum in erythrocytes, SYBR Green DNA, 72 h. The method in brief: (§1)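 Parasite proliferation within erythrocytes, 72 h exposure. Endpoint: SYBR Green I fluorescence after overnight lysis at room temperature. Controls: 0.29 uM artemisinin, DMSO.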
For another test, the system named is C2A. The description is as above. The conditions noted are these: P. falciparum in erythrocytes, SYBR Green DNA, 72 h; series mostly up to 12.8 µM. The method in brief: as §1
A further test deals with CP191. The test is described as above. Particulars: P. falciparum in erythrocytes, SYBR Green DNA, 72 h; series mostly up to 12.8 µM. The method, boiled down: as §1
Another test deals with CP238. The description is as above. The conditions noted are these: P. falciparum in erythrocytes, SYBR Green DNA, 72 h; series mostly up to 12.8 µM. The method, boiled down:
as §1

The test system of the next test is CP256. The description is as above. The conditions noted are these: P. falciparum in erythrocytes, SYBR Green DNA, 72 h; series mostly up to 12.8 µM. The method, boiled down: as §1
A further test deals with FAB9. The description is as above. Particulars: P. falciparum in erythrocytes, SYBR Green DNA, 72 h; series mostly up to 12.8 µM. The method, boiled down:
as §1

A further test deals with JCK. The description is as above. Particulars: P. falciparum in erythrocytes, SYBR Green DNA, 72 h; series mostly up to 12.8 µM. The method in brief:
as §1

The next test has as its system SC27B. Described as above. Particulars: P. falciparum in erythrocytes, SYBR Green DNA, 72 h; series mostly up to 12.8 µM. The method, boiled down: as §1
The mark [14] stands for this setting: measured here: cell count channel max response.
Setting [15] is: measured here: lipid channel max response.

Results filed as inconclusive are left out. The source made the active and inactive calls. Unless noted, the call rests on the fitted dose curve; in most records, active means well fitted curve in the direction sought with a large enough effect; inconclusive means small, poorly fitted or top-dose-only effect, or another doubt; inactive means no such curve, though single readings can be large; an effect the other way counts as inactive or inconclusive. Bounds are passed on as bounds.

Chain of 3',5'-cyclic-AMP phosphodiesterase 4B (Homo sapiens) (Q07343 whole entry, looked up): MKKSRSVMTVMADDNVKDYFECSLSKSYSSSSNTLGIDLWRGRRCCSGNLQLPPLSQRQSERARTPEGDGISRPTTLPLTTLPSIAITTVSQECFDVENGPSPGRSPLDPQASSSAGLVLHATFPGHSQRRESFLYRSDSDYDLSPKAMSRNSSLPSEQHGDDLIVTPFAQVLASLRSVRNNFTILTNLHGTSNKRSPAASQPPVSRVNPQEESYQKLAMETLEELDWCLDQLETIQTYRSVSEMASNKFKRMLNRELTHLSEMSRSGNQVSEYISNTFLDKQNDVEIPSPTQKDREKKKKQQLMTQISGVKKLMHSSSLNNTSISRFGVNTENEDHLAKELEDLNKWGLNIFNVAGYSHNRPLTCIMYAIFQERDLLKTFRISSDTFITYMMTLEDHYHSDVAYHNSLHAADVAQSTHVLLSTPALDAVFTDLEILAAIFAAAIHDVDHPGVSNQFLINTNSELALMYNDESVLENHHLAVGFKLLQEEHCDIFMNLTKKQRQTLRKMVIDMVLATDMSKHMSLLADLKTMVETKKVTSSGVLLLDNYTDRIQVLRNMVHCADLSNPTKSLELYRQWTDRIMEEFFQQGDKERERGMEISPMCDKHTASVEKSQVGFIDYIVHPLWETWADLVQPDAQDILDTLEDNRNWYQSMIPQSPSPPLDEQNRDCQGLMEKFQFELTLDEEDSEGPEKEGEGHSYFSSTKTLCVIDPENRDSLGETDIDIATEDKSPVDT
Chain of ATP-dependent 6-phosphofructokinase (Trypanosoma brucei brucei) (O15648 whole entry, looked up): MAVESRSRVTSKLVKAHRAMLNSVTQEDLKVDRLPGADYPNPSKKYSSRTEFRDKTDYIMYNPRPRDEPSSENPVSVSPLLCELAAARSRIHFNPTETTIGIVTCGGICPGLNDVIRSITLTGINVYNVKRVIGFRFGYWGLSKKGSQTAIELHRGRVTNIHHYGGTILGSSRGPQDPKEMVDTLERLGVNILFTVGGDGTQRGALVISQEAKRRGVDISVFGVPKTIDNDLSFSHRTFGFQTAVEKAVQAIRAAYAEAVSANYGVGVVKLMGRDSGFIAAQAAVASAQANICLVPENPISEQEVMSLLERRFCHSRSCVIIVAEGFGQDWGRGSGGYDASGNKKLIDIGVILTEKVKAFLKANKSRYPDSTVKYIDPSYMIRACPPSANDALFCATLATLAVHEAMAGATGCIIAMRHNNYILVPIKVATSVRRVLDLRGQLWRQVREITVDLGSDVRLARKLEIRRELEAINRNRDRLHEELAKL

For `C[C@]12CC[C@@H]3C(=CCc4cc(O)ccc43)[C@@H]1CCC2=O`, the compound was classed as inactive in test [1] and in test [7]. For the same compound, the Potency in [2] was 10 µM (active); in [4], > 20.6 µM (inactive); in test [5], > 20.6 µM (inactive). Besides, the activity change, negative = inhibition is 1.57% (inactive) in [3] and -4.32% (inactive) in test [8]. The Potency result in test [6] and in [9] was “inactive” in each case. For the same compound, the max response in test [8] (setting [14]) is -14.4%; in [8] (setting [15]), -15.4%.
In the case of `C[C@@]1(O)CCOC(=O)C1`, the compound was classed as inactive in test [1], in test [10] and in test [7]. Moreover, the Potency result in [2], in test [6] and in test [9] was “inactive” throughout. The Potency in test [4] and in [5] was > 20.6 µM (inactive) each time. In addition, in test [8], the activity change, negative = inhibition was -1.74% (inactive). Further, the max response in test [8] (setting [14]) was -3.45%; in test [8] (setting [15]), -5.01%.
Regarding `CN=C(NC#N)NCCSC[C@H]1N=CN=C1C`, the call in test [1] and in test [7] was inactive. The Potency entry in [2], in test [6] and in [9] was “inactive” each time. The activity change, negative = inhibition is -3.43% (inactive) in [3] and -0.0882% (inactive) in test [8]. Besides, the figures for the max response in test [8] (setting [14]) and in test [8] (setting [15]) were -1.59% and -1.32%, respectively.
Consider `O=C(O)[C@@H]1CCCNC1`, for which the compound was called inactive in [1] and in test [7]. In addition, the Potency result in test [2], in test [6] and in test [9] was “inactive” throughout. Besides, the activity change, negative = inhibition in test [3] was -10.3% (inactive); in test [8] it was -1.28% (inactive). Also, the Potency in [4] and in [5] was > 20.6 µM (inactive) in each case. Moreover, the max response in test [8] (setting [14]) was -8.86%; in test [8] (setting [15]), -11.3%.
As to `CN(C/C=C\c1ccccc1)Cc1cccc2ccccc12`, the compound was classed as inactive in [1], in test [10] and in test [11]. Besides, the Potency was 2 µM (active) in [2], > 20.6 µM (inactive) in test [4] and > 20.6 µM (inactive) in test [5]. In addition, the Potency entry (in test [6]; in test [9]; in test [12]; with C2A; with CP191; in the test with CP238) was “inactive” each time. In addition, the Potency entry with CP256, in the test with FAB9, with JCK and with SC27B was “inactive” in each case. Further, in test [8], the activity change, negative = inhibition was -0.644% (inactive). The max response in test [8] (setting [14]) was -24.2%; in test [8] (setting [15]) it was -23.6%. Moreover, the activity, negative = inhibition in test [13] (at 28.7 µM (top of the series), parasite line A) is 18.6% (inactive); in [13] (at 28.7 µM (top of the series), parasite line B), 9.39% (inactive).
With `CNCCC=C1c2ccccc2C=Cc2ccccc21`, the compound was classed as inactive in test [1] and in test [10]. Further, the Potency in [2] is 6.31 µM (active); in test [4], > 20.6 µM (inactive). Also, the activity change, negative = inhibition in test [8] is -3.6% (inactive). In addition, the results for the max response in test [8] (setting [14]) and in test [8] (setting [15]) were -2.2% and -8.1%, respectively. The Potency entry in test [9] was “inactive”.
Turning to `CN1CCN([C@@H](c2ccccc2)c2ccc(Cl)cc2)CC1`, the result in [1], in test [10], in test [7] and in test [11] was inactive. Further, the Potency result (in test [2]; in test [6]; in [9]; in test [12]; in the test on C2A; in the test with CP191) was “inactive” throughout. In addition, the Potency entry in the test with CP238, in the test on FAB9, in the test with JCK and in the test on SC27B was “inactive” in each case. For the same compound, the Potency in test [4] is > 20.6 µM (inactive); in [5], > 20.6 µM (inactive); with CP256 it was 3.55 µM (active). For the same compound, in test [8], the activity change, negative = inhibition is -3.4% (inactive). Also, the results for the max response in test [8] (setting [14]) and in test [8] (setting [15]) were -16% and -18.7%, respectively. Also, the activity, negative = inhibition is 1.67% (inactive) in test [13] (at 12.8 µM (top of the series), parasite line A) and -12.4% (inactive) in [13] (at 12.8 µM (top of the series), parasite line B).
